An excerpt weighted towards active compounds, which were near 5.3% of everything screened.
HCV inh: qHTS Assay for Inhibitors of Hepatitis C Virus (HCV) | Huh7.5.1 HCVcc-Cre infection, luciferase reporter, 44 h | hit rate 3.4% among 340,000 | AID 651820, 2012 | Potency, µM (highest dose often 41.8 µM), for the others: top-dose activity change, negative = inhibition, usual class: inhibitors; active = well fitted inhibition curve with a large enough effect; inconclusive = small, poorly fitted or top-dose-only effect, or another doubt; inactive = no such curve, though single readings can be large or run the other way
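Cells (1,000/well) were plated 4 h before compound, then infected with HCVcc-Cre virus (~0.5 moi). After 44 h further culture, infection was read as luciferase luminescence following a 15 min substrate incubation at room temperature.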
LASV entry inh: qHTS for Inhibitors of binding or entry into cells for Lassa Virus; Lassa virus pseudotype entry inhibition, cell reporter; hit rate 1.2% among 300,000; Potency, µM (top dose mostly 37.9 µM), without a hit: at the top dose activity change, negative = inhibition, most hits filed as inhibitors; calls by dose curve; tested in HEK293 cells; also: nearly all actives have a fitted effect of over 50% in size
Marburg entry inh: qHTS for inhibitors of binding or entry into cells for Marburg Virus | Marburg virus pseudotyped entry inhibition, cell reporter | Potency, µM (titrated, usually from 37.8 µM), for the others: at the top dose activity change, negative = inhibition, hits mostly inhibitors | hit rate 1.8% among 300,000; calls by dose curve; tested in HEK293 cells
Vaccinia mCherry: qHTS for Stage-Specific Inhibitors of Vaccinia Orthopoxvirus: mCherry Reporter Primary qHTS | Vaccinia virus mCherry reporter infection, fluorescence | Potency, µM (series often up to 36.5 µM), inactives show at the top dose activity change, negative = inhibition, usual class: inhibitors | hit rate 0.63% among 310,000 | AID 720579, 2013; calls by dose curve; tested in A549 cells; also: nearly all actives have a fitted effect of over 35% in size
FMDV antiviral: High Throughput Screening for Foot and Mouth Disease Virus Antivirals; AID 1159524, 2015; FMDV antiviral cell-based qHTS; hit rate 1.2% among 410,000; Potency, µM (top dose mostly 57.9 µM), without a hit: top-dose activity change, negative = inhibition, most hits filed as inhibitors; calls by dose curve; tested in HEK293T cells; also: read-out not given here; nearly all actives have a fitted effect of over 45% in size
Vaccinia Venus: qHTS for Stage-Specific Inhibitors of Vaccinia Orthopoxvirus: Venus Reporter Primary qHTS | hit rate 0.46% among 330,000 | Potency, µM (top dose mostly 36.5 µM), without a hit: top-dose activity change, negative = inhibition, hits mostly inhibitors | AID 720580, 2013 | Vaccinia virus Venus reporter expression, fluorescence; calls by dose curve; tested in A549 cells; also: nearly all actives have a fitted effect of over 30% in size
The depositor's hits bear a star; [ ] = another dose, or the depositor's remark. % is scaled to controls: 0 for no effect and ±100 for the full control effect; potency is read from the fitted curve at half-maximal effect.

Results for CC(C)NC(=O)[C@@H]1C[C@@H](Sc2nc3ccccc3[nH]2)CN1C1Cc2ccccc2C1 ?
Vaccinia mCherry: inconclusive; FMDV antiviral: 1.0%; Vaccinia Venus: -25.3%

Results for CCOC(=O)C1=C(C)OC(N)=C(C#N)C1c1cccs1 (centres undefined) ?
HCV inh: 3.9%; LASV entry inh: 1.0%; Marburg entry inh: 12.5%[46.1 µM]; Vaccinia mCherry: -9.4%; FMDV antiviral: -18.4%; Vaccinia Venus: -1.2%

Results for Cc1ccc(C2=NC(C)(C)N=C2SCC(=O)Nc2ccc(Cl)cc2)cc1 ?
HCV inh: inconclusive; LASV entry inh: -3.4%; Marburg entry inh: inconclusive; Vaccinia mCherry: inconclusive; FMDV antiviral: 31.6µM*; Vaccinia Venus: inconclusive

Results for COc1ccc(C(C)=O)cc1COC(=O)c1c(C)noc1C ?
HCV inh: 10µM*; LASV entry inh: -20.0%; Marburg entry inh: inconclusive; FMDV antiviral: -0.4%

Results for O=C(Nc1nc2cc3c(cc2s1)OCO3)c1ccco1 ?
HCV inh: 0.3%; LASV entry inh: inconclusive; Marburg entry inh: inconclusive; Vaccinia mCherry: inactive; FMDV antiviral: -75.2%; Vaccinia Venus: -7.5%

How did N#CCc1ccc(NC(=O)/C=C/c2ccc([N+](=O)[O-])o2)cc1 do in these assays?
HCV inh: inconclusive; LASV entry inh: 7.94µM*; Marburg entry inh: inconclusive; Vaccinia mCherry: 7.08µM*; FMDV antiviral: inconclusive; Vaccinia Venus: inconclusive

How did C=CCOC(=O)C(C(C)=O)[C@@H](NC(=O)OC)c1ccc(Cl)cc1 (some centres undefined) do in these assays?
Marburg entry inh: -10.3%[14.2 µM]

Results for CC(=O)N1CCc2cc(NC(=O)c3ccc(C)cc3)ccc21 ?
HCV inh: -28.9%; LASV entry inh: 16.4µM*; Marburg entry inh: inconclusive; FMDV antiviral: 0.0%

What do the screens show for `Cc1ccc(S(=O)(=O)c2cc3cc(Br)ccc3oc2=O)cc1`?
HCV inh: 42.2%; LASV entry inh: -25.6%; Marburg entry inh: -6.9%; Vaccinia mCherry: inactive; FMDV antiviral: inconclusive; Vaccinia Venus: -14.5%

How did CCOC(=O)c1c(NC(=O)CSc2nnc(N)s2)sc(C)c1-c1ccc(C)cc1 do in these assays?
HCV inh: 25.1µM*; FMDV antiviral: inconclusive

How did CC1=C(C(=O)NCc2ccc(C)cc2)C2(CCCCC2)OC1=O do in these assays?
LASV entry inh: -7.4%[46.1 µM]; Vaccinia mCherry: -11.6%; FMDV antiviral: -6.4%; Vaccinia Venus: -9.1%

What do the screens show for `C1=C(CCNc2ncnc3nc[nH]c23)CCCC1`?
HCV inh: 10µM*; LASV entry inh: -27.0%; Marburg entry inh: -40.6%; Vaccinia mCherry: -26.4%; FMDV antiviral: 0.4%; Vaccinia Venus: -28.5%

What do the screens show for `CCOC(=O)N1CCN(C(=O)c2cnn3c(C(F)F)cc(-c4ccc(C)cc4)nc23)CC1`?
HCV inh: 1.2%; LASV entry inh: -27.8%; Marburg entry inh: 1.8%[46.1 µM]; FMDV antiviral: -4.6%; Vaccinia Venus: inconclusive

What do the screens show for `CCOc1ccccc1NC(=O)N1CCC(c2nc3ccc(C)cc3[nH]2)CC1`?
LASV entry inh: -16.8%[14.3 µM]; Marburg entry inh: inconclusive; Vaccinia mCherry: -24.0%; FMDV antiviral: -1.0%; Vaccinia Venus: -23.5%

Results for COc1ccc(CCNC(=O)c2nnn(-c3ccc4c(c3)OCCO4)c2N)cc1OC ?
HCV inh: inconclusive; LASV entry inh: inconclusive; Marburg entry inh: inconclusive; FMDV antiviral: 3.55µM*

What do the screens show for `O=C1C(=C(c2ccccc2)N2CCOCC2)Cc2ccccc21`?
Vaccinia mCherry: inconclusive; FMDV antiviral: 8.91µM*; Vaccinia Venus: 11.2µM*

Results for CCc1ccc(C2CC(c3ccc(C)cc3)Nc3nc(N)nn32)cc1 (centres undefined) ?
HCV inh: -2.9%; LASV entry inh: 7.2%; Marburg entry inh: 2.6%; Vaccinia mCherry: 100µM*; FMDV antiviral: -18.4%; Vaccinia Venus: 31.6µM*

How did O=C(/C=N/O)Nc1ccc2sc3ccccc3c2c1 do in these assays?
HCV inh: 12.6µM*; LASV entry inh: 8.6%; Marburg entry inh: 10.3%[46.1 µM]; Vaccinia mCherry: inactive[7.34 µM]; FMDV antiviral: 26.9%; Vaccinia Venus: -2.1%[7.34 µM]

How did COc1ccc(-c2noc(C3CCCN(C(=O)c4ccc(F)cc4)C3)n2)cc1 (centres undefined) do in these assays?
HCV inh: inconclusive; LASV entry inh: -0.3%[46.1 µM]; Marburg entry inh: inconclusive; Vaccinia mCherry: -2.9%; FMDV antiviral: -10.5%; Vaccinia Venus: -3.0%

How did NC(=O)c1nn(CC(=O)Nc2cccc(S(=O)(=O)N3CCCC3)c2)c(=O)c2ccccc12 do in these assays?
HCV inh: 11.2µM*; FMDV antiviral: -0.1%

What do the screens show for `O=CC(=O)c1ccc(Br)cc1`?
Vaccinia mCherry: -15.3%; Vaccinia Venus: -10.1%

How did CC(=O)N1CCN(Cc2nc3cc(NC(=O)c4ccccc4C)ccc3n2C)CC1 do in these assays?
HCV inh: -12.2%; LASV entry inh: 7.5%; Marburg entry inh: -6.5%; FMDV antiviral: -11.3%; Vaccinia Venus: -13.7%

How did COc1cc(/C=C/C(=O)c2ccc(O)cc2)ccc1OCC#N do in these assays?
HCV inh: inconclusive; LASV entry inh: 1.58µM*; Marburg entry inh: inconclusive; Vaccinia mCherry: 12.6µM*; FMDV antiviral: 28.2µM*; Vaccinia Venus: 12.6µM*

Results for CCCC/C(C)=C/[C@@H](NP(=O)(c1ccccc1)c1ccccc1)c1ccccc1 ?
HCV inh: 2.82µM*; LASV entry inh: inconclusive; Marburg entry inh: inconclusive; Vaccinia mCherry: -11.1%; FMDV antiviral: -11.3%; Vaccinia Venus: inconclusive

What do the screens show for `COc1cc(C2c3c(n[nH]c3C)C(=O)N2c2ccc(Br)cc2)ccc1O` (centres undefined)?
HCV inh: inconclusive; LASV entry inh: 1.2%; Marburg entry inh: -36.3%[46.1 µM]; Vaccinia mCherry: -8.5%; FMDV antiviral: -4.1%; Vaccinia Venus: -7.6%

What do the screens show for `COC(=O)c1cc(NC(=O)Nc2cccc(Cl)c2)ccc1Cl`?
HCV inh: 10µM*; LASV entry inh: inconclusive; Marburg entry inh: inconclusive; Vaccinia mCherry: inconclusive; Vaccinia Venus: inconclusive

How did O=C(CCS(=O)(=O)c1nc(-c2cccs2)cc(C(F)(F)F)n1)Nc1ccc(OC(F)(F)F)cc1 do in these assays?
LASV entry inh: inconclusive; Marburg entry inh: inconclusive; Vaccinia mCherry: -12.0%; FMDV antiviral: -19.5%; Vaccinia Venus: 2.1%

Results for COc1ccc(-c2nc(NC(=O)c3[nH]c(C)c(C(C)=O)c3C)sc2C)cc1 ?
HCV inh: 1µM*; LASV entry inh: -2.2%; Marburg entry inh: inconclusive; Vaccinia mCherry: -20.8%; FMDV antiviral: inconclusive; Vaccinia Venus: -24.7%

What do the screens show for `c1ccc2c(CCNc3ncnc4nc[nH]c34)cccc2c1`?
HCV inh: 11.2µM*; LASV entry inh: 0.7%; Marburg entry inh: inconclusive; FMDV antiviral: 31.6µM*
